Laboratory results reported in PubChem BioAssay (NCI).
Compounds without any hit were thinned out: in the full panel of roughly 83,000, 20% have a hit.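 Cells were grown in 96-well plates and exposed to the test compound at a single concentration for 48 hours; results are reported as percent growth, with values below 10 considered active.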 Unmarked numbers belong to inactive results. Activity calls are given as the source filed them.

Tests used:
Experiment in all cases: NCI-60 one-dose screen, 48 h (100 = growth as untreated, 0 = no growth, -100 = all killed)
Conditions in all cases: 10 µM unless noted
NCI-H23 lung = system: NCI-H23 lung
NCI-H226 lung = system: NCI-H226 lung
NCI-H322M lung = system: NCI-H322M lung
HOP-62 NSCLC = system: HOP-62 NSCLC
NCI-H460 lung = system: NCI-H460 lung
HOP-92 NSCLC = system: HOP-92 NSCLC
NCI-H522 lung = system: NCI-H522 lung
A549/ATCC NSCLC = system: A549/ATCC NSCLC
786-0 renal = system: 786-0 renal
COLO 205 colon = system: COLO 205 colon

| SMILES | growth (NCI-H23 lung) | growth (NCI-H226 lung) | growth (NCI-H322M lung) | growth (HOP-62 NSCLC) | growth (NCI-H460 lung) | growth (HOP-92 NSCLC) | growth (NCI-H522 lung) | growth (A549/ATCC NSCLC) | growth (786-0 renal) | growth (COLO 205 colon) |
| --- | --- | --- | --- | --- | --- | --- | --- | --- | --- | --- |
| CCN(CC)CC(C)Nc1ccc(C)c2sc3ccccc3c(=O)c12 (stereo not given) | 65.9% | 74.2% | 91.8% | 76.3% | 19.5% | 38.2% | 64.8% | 32.7% | 53.1% | 37.9% |
| Cc1ccc(C2=C/C(=C/c3ccc(Br)cc3)C(=O)N2CCc2ccc(S(N)(=O)=O)cc2)cc1 | 100% | 97% | 90.6% | 96.1% | 100% | 89.9% | 89% | 96% | 97.1% | 115% |
| CC1(C)[C@@H](NOCCCN)CC[C@]2(C)[C@H]3C(=O)C=C4[C@@H]5C[C@](C)(C(=O)O)CC[C@]5(C)CC[C@@]4(C)[C@]3(C)CC[C@@H]12 | -39.4% [100 µM] (active) | -44.8% [100 µM] (active) | -94.4% [100 µM] (active) | -84.4% [100 µM] (active) | -67.2% [100 µM] (active) | -71.8% [100 µM] (active) | -57.7% [100 µM] (active) | -27.4% [100 µM] (active) | -78.6% [100 µM] (active) | -68.2% [100 µM] (active) |
| COc1ccc(NCc2cn(-c3ccc(C(=O)O)cc3)nc2-c2ccc(C(=O)O)cc2)cc1C(F)(F)F | 99.8% | 98.5% | 89.1% | 96.6% | 100% | 66.6% | 97.8% | 99.8% | 90.4% | 111% |
| C=C(C)[C@@H]1CC[C@]2(c3ncc(C)o3)CC[C@]3(C)[C@H](CC[C@@H]4[C@@](C)(CCC#N)[C@H](C(=C)C)CC[C@]43C)[C@@H]12 | -68.1% [100 µM] (active) | -55.2% [100 µM] (active) | -83.5% [100 µM] (active) | -86.1% [100 µM] (active) | -71.4% [100 µM] (active) | -85.7% [100 µM] (active) | -85.4% [100 µM] (active) | -84.8% [100 µM] (active) | -85.6% [100 µM] (active) | -82% [100 µM] (active) |
| Nc1cc(N)c(N=Nc2ccc(S(=O)(=O)O)cc2)cc1N=Nc1ccc(-c2ccc(N=Nc3ccc(O)c(C(=O)O)c3)cc2)cc1 | 95.7% | 92.2% | 101% | 98.8% | 105% | 108% | 98.2% | 101% | 105% | 109% |
| c1nc(N2CCOCC2)c2[nH]ccc2n1 | 116% | 114% | 104% | 114% | 104% | 69.8% | 102% | 99.9% | 101% | 113% |
| CC(C)c1ccc(C(=O)Nc2nc3ccc(O)cc3s2)cc1 | 51.4% | 66.6% | 62.2% | 93.1% | 3.97% (active) | 50% | 39.6% | 33.5% | 0.538% (active) | 33% |
| O=C1COCCN1c1ccc(NCc2cn(Cc3cccc4ccccc34)c3ccccc23)cc1 | 84% | 5.06% (active) | 91.5% | 84.3% | 64.4% | 72.6% | 86.3% | 87.7% | 98.8% | 93.6% |
| NC(=O)c1cccc(-c2ccc(S(=O)(=O)Nc3ccc4c(c3)N(C(=O)C3CC3)CCC4)cc2)c1 | 48% | 63.7% | 70% | 38.4% | 17.1% | 33.7% | 7.75% (active) | 50.8% | 100% | 43.6% |
| CC(C)(C)c1cc(C(=O)N2CCC(C(=O)NCCN)CC2)cc(C(C)(C)C)c1 | 104% | 81.3% | 93.6% | 97.5% | 100% | 85.1% | 66% | 81% | 106% | 98.9% |
| CCCCCCCCCCCCCC[n+]1cccc(C(N)=O)c1 | 13.9% | 13.8% | 16.8% | 17.1% | 14.8% | -26.8% (active) | -35.3% (active) | 69.5% | -40% (active) | -66.8% (active) |
